Test systems include INSRR; INSR; IRAK1; IRAK3; IRAK4; ITK; KIT-autoinhibited; KIT; LATS1; LATS2.
Holding throughout (conditions): concentration: 1 μM, replicates: in singlicate; n = 1
In another experiment the test system is T1, IKK-alpha.
T1 construct: gene CHUK

The subject of a further experiment is T2, IKK-beta.
T2 construct: gene IKBKB

In the next experiment the test system is T3, IKK-epsilon.
T3 construct: gene IKBKE

Experiment [1] deals with JAK1(JH1domain-catalytic).
In experiment [2] the test system is JAK1(JH2domain-pseudokinase).
The subject of experiment [3] is JAK2(JH1domain-catalytic).
The test system of experiment [4] is JAK3(JH1domain-catalytic).
The subject of the next experiment is T4, JNK1.
T4 construct: gene MAPK8

The next experiment relates to T5, JNK2.
T5 construct: gene MAPK9

A further experiment has as its system T6, JNK3.
T6 construct: gene MAPK10
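Note: KINOMEscan kinase panel screen.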

Take `O=C(Nc1ccccc1F)NC1CCN(c2ccnc(Nc3ccc(F)cc3)n2)CC1` [GSK1379800]: the “%Inh” value with IKK-alpha is recorded as 0%; with IKK-beta, 0%; in the experiment on IKK-epsilon it was 22%; in the experiment on INSRR, 0%; in the experiment with INSR it was 0%; in the experiment on IRAK1, 24%. The “%Inh” value turned out to be 21% with IRAK3; 5% with IRAK4; 0% in the experiment on ITK; 20% in [1]; 0% in [2]; 0% in experiment [3]. In addition, the “%Inh” value is given as 0% in experiment [4]; 3% with JNK1; 0% in the experiment with JNK2; 0% with JNK3; 0% in the experiment on KIT-autoinhibited; 7% with KIT. In addition, the “%Inh” value is recorded as 0% with LATS1 and 3% in the experiment on LATS2.

Turning to `COc1cc2c(cc1OCCN1CCNCC1)ncc1c3ccc(C#N)cc3[nH]c21`, the “%Inh” value in the experiment on IKK-alpha was found to be 46%; in the experiment on IKK-beta, 32%; with IKK-epsilon, 61%; in the experiment on INSRR, 3%; in the experiment with INSR, 0%; in the experiment on IRAK1, 95.7%. For the same compound, the “%Inh” value with IRAK3 worked out at 88%; in the experiment on IRAK4, 99.7%; with ITK, 23%; in [1] it was 0%; in experiment [2], 45%; in experiment [3], 64%. Further, the “%Inh” value in [4] worked out at 85%; in the experiment with JNK1, 13%; with JNK2, 0%; in the experiment on JNK3, 0%; with KIT-autoinhibited, 55%; with KIT, 70%. The “%Inh” value is listed as 0% with LATS1 and 42% in the experiment with LATS2.

Take `NCCCC(NC(=O)c1cc(Br)c(-c2ccnc3[nH]ccc23)s1)c1ccccc1.O=C(O)C(F)(F)F.O=C(O)C(F)(F)F` (stereo not drawn) [GSK1287544]: the “%Inh” value in the experiment with IKK-alpha was 48%; in the experiment on IKK-beta it was 58%; in the experiment with IKK-epsilon, 0%; in the experiment on INSRR it was 1%; in the experiment on INSR it was 0%; in the experiment on IRAK1, 94.8%. For the same compound, the “%Inh” value in the experiment on IRAK3 came to 0%; in the experiment with IRAK4 it was 7%; in the experiment with ITK, 12%; in experiment [1], 72%; in experiment [2] it was 0%; in experiment [3], 91.3%. Besides, the “%Inh” value in experiment [4] amounted to 87%; in the experiment with JNK1 it was 36%; with JNK2, 22%; in the experiment on JNK3 it was 19%; in the experiment on KIT-autoinhibited it was 0%; with KIT, 22%. Further, the “%Inh” value in the experiment with LATS1 came to 66%; in the experiment on LATS2, 89%.

Consider `Cc1occc1-c1ncc(OC[C@@H](N)Cc2c[nH]c3ccccc23)cc1-c1ccc2[nH]nc(C)c2c1.O=C(O)C(F)(F)F` [GSK682037], for which the “%Inh” value with IKK-alpha is given as 0%; in the experiment with IKK-beta, 0%; in the experiment on IKK-epsilon it was 0%; in the experiment on INSRR it was 9%; in the experiment with INSR, 9%; in the experiment on IRAK1, 0%. In addition, the “%Inh” value is given as 0% in the experiment with IRAK3; 0% in the experiment on IRAK4; 12% in the experiment on ITK; 0% in [1]; 0% in [2]; 5% in experiment [3]. Moreover, the “%Inh” value in experiment [4] stood at 0%; in the experiment on JNK1, 24%; in the experiment on JNK2, 55%; in the experiment with JNK3 it was 12%; in the experiment with KIT-autoinhibited, 0%; with KIT it was 21%. Besides, the results for the “%Inh” value in the experiment with LATS1 and in the experiment on LATS2 were 93.9% and 94.8%, respectively.

Regarding `CCn1c(-c2nonc2N)nc2c(C#CC(C)(C)O)nc(OC[C@H](N)c3ccccc3)cc21` [GSK943949], the “%Inh” value came to 0% in the experiment with IKK-alpha; 0% in the experiment on IKK-beta; 13% in the experiment on IKK-epsilon; 0% with INSRR; 0% in the experiment with INSR; 0% with IRAK1. Besides, the “%Inh” value turned out to be 0% in the experiment with IRAK3; 8% with IRAK4; 0% in the experiment on ITK; 19% in [1]; 0% in [2]; 8% in [3]. Also, the “%Inh” value is recorded as 4% in experiment [4]; 0% in the experiment on JNK1; 0% in the experiment on JNK2; 0% in the experiment on JNK3; 4% in the experiment with KIT-autoinhibited; 0% with KIT. The “%Inh” value in the experiment with LATS1 is given as 59%; in the experiment with LATS2, 100%.

As for `c1ccc(Oc2ccc(Nc3ccnc4cc(-c5ccc(CNCCN6CCOCC6)o5)ccc34)cc2)nc1` [GW567145], the “%Inh” value is 28% in the experiment with IKK-alpha; 0% in the experiment with IKK-beta; 27% in the experiment with IKK-epsilon; 0% with INSRR; 11% in the experiment on INSR; 20% in the experiment with IRAK1. Besides, the “%Inh” value in the experiment on IRAK3 stood at 0%; in the experiment with IRAK4 it was 0%; in the experiment with ITK it was 0%; in experiment [1], 5%; in experiment [2] it was 0%; in [3], 7%. The “%Inh” value in [4] is reported as 0%; in the experiment on JNK1 it was 18%; in the experiment on JNK2 it was 2%; with JNK3, 0%; in the experiment on KIT-autoinhibited it was 4%; in the experiment with KIT it was 79%. Further, the “%Inh” value is 8% in the experiment with LATS1 and 0% in the experiment with LATS2.

In the case of `COc1cccc(C2=C(Nc3ccc(Cl)c(C(=O)O)c3)C(=O)NC2=O)c1` [SB-390769], the “%Inh” value in the experiment with IKK-alpha stood at 100%; in the experiment with IKK-beta it was 100%; with IKK-epsilon it was 91.1%; in the experiment on INSRR it was 8%; in the experiment with INSR, 100%; in the experiment on IRAK1, 48%. Besides, the “%Inh” value with IRAK3 is recorded as 0%; with IRAK4 it was 31%; in the experiment on ITK, 14%; in experiment [1] it was 100%; in experiment [2], 0%; in experiment [3], 100%. Moreover, the “%Inh” value in [4] is reported as 81%; in the experiment on JNK1 it was 52%; in the experiment with JNK2, 64%; in the experiment on JNK3, 45%; in the experiment with KIT-autoinhibited, 0%; in the experiment on KIT, 6%. In addition, the “%Inh” value in the experiment on LATS1 was 18%; with LATS2 it was 100%.

For the compound `CN(C)Cc1ccc(-c2ccc3c(Nc4ccc(Oc5ccccn5)cc4)ccnc3c2)o1` [GW567148], the “%Inh” value in the experiment with IKK-alpha stood at 27%; with IKK-beta, 7%; in the experiment on IKK-epsilon, 27%; in the experiment on INSRR, 0%; in the experiment with INSR, 6%; in the experiment on IRAK1 it was 21%. Moreover, the “%Inh” value with IRAK3 is listed as 22%; in the experiment with IRAK4, 0%; in the experiment with ITK, 15%; in [1], 0%; in experiment [2] it was 0%; in experiment [3] it was 18%. For the same compound, the “%Inh” value in experiment [4] is 0%; with JNK1 it was 19%; in the experiment on JNK2, 4%; in the experiment on JNK3 it was 0%; with KIT-autoinhibited, 0%; in the experiment on KIT, 92.8%. Also, the “%Inh” value with LATS1 and in the experiment with LATS2 was 0% each time.

For `Nc1ncc(-c2ccc3nccc(-c4ccncc4)c3c2)cc1S(=O)(=O)N1CCOCC1` [GSK1627798], the “%Inh” value in the experiment with IKK-alpha is reported as 21%; in the experiment with IKK-beta it was 9%; in the experiment on IKK-epsilon it was 11%; with INSRR, 15%; in the experiment on INSR, 35%; with IRAK1 it was 31%. Also, the “%Inh” value in the experiment on IRAK3 came out at 73%; with IRAK4, 16%; in the experiment with ITK, 11%; in [1], 3%; in experiment [2], 0%; in [3] it was 0%. Moreover, the “%Inh” value came out at 0% in experiment [4]; 26% with JNK1; 19% with JNK2; 10% with JNK3; 0% in the experiment on KIT-autoinhibited; 16% in the experiment on KIT. Moreover, the “%Inh” value in the experiment on LATS1 and in the experiment on LATS2 was 0% throughout.

For the origin of these results see paper PMC5540273 (PLoS ONE, 2017).
